Measured values as given in PubChem BioAssay AID1159580 (chemical genetic matrix, 2015).
Hit rate of the full screen: of about 5,500 compounds, about 2,000 (36%) were called active. Not shown: some 18% with an inconclusive outcome. Rule as the data show it: active = normalized growth mostly below about 0.91 (no sharp cut-off); inconclusive = no clear call, values can overlap the other calls; inactive = mostly above about 0.92. Some of the results follow.

Assay: chemical genetic growth profiling, strain panel (AID 1159580);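 also: tested at 20 µM; growth read once vehicle control cultures reached saturation at 30 °C; 1 = growth at the plate median or of vehicle wells; lower values mean less growth of the strain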
Details: growth OD
[1] = S. cerevisiae deletion strains, locus YDR150W, strain NUM1, stronger effect = lower value
[2] = S. cerevisiae deletion strains, locus YJR075W, strain HOC1, stronger effect = lower value
[3] = S. cerevisiae deletion strains, locus YMR307W, strain GAS1, stronger effect = lower value

Measured: normalized growth

C=C/C(C)=C/[C@@]1(C)SC(=O)C(C)=C1O
inactive: S. cerevisiae deletion strains, locus YAL040C, strain CLN3, stronger effect = lower value 0.998 | S. cerevisiae deletion strains, locus YCL061C, strain MRC1 (second series), stronger effect = lower value 1 | [1] 1.01 | S. cerevisiae deletion strains, locus YDR363W, strain ESC2, stronger effect = lower value 1.02 | S. cerevisiae deletion strains, locus YER002W, strain NOP16, stronger effect = lower value 0.986 | S. cerevisiae deletion strains, locus YGR078C, strain PAC10, stronger effect = lower value 1.01 | S. cerevisiae deletion strains, locus YGR229C, strain SMI1, stronger effect = lower value 1.01 | [2] 1 | [3] 0.998 | S. cerevisiae deletion strains, locus YNL175C, strain NOP13, stronger effect = lower value 0.996 | S. cerevisiae deletion strains, locus YNL197C, strain WHI3, stronger effect = lower value 1 | S. cerevisiae deletion strains, locus YNL224C, strain SQS1, stronger effect = lower value 1 | S. cerevisiae deletion strains, locus YNL322C, strain KRE1, stronger effect = lower value 0.999 | S. cerevisiae deletion strains, locus YOR083W, strain WHI5 (second series), stronger effect = lower value 0.999

C/C1=C\CC(C)(C)/C=C/CC2(C)OC2CC1 (stereo not given)
inactive: S. cerevisiae deletion strains, locus YBR021W, strain FUR4, stronger effect = lower value 1.02 | S. cerevisiae deletion strains, locus YBR229C, strain ROT2, stronger effect = lower value 1.01 | S. cerevisiae deletion strains, locus YCL029C, strain bik1, stronger effect = lower value 0.999 | S. cerevisiae deletion strains, locus YDL035C, strain GPR1, stronger effect = lower value 0.998 | S. cerevisiae deletion strains, locus YDL074C, strain BRE1, stronger effect = lower value 1.01 | S. cerevisiae deletion strains, locus YDL101C, strain DUN1, stronger effect = lower value 1.03 | S. cerevisiae deletion strains, locus YDL185W, strain tfp1, stronger effect = lower value 1.01 | S. cerevisiae deletion strains, locus YDL192W, strain arf1, stronger effect = lower value 1.01 | S. cerevisiae deletion strains, locus YDR101C, strain arx1, stronger effect = lower value 0.968 | [1] 1.01 | S. cerevisiae deletion strains, locus YDR162C, strain NBP2, stronger effect = lower value 1 | S. cerevisiae deletion strains, locus YDR318W, strain mcm21, stronger effect = lower value 0.997 | S. cerevisiae deletion strains, locus YDR388W, stronger effect = lower value 1.01 | S. cerevisiae deletion strains, locus YDR502C, strain sam2, stronger effect = lower value 1.03 | S. cerevisiae deletion strains, locus YEL061C, strain CIN8, stronger effect = lower value 1.01 | S. cerevisiae deletion strains, locus YER110C, stronger effect = lower value 1.02 | S. cerevisiae deletion strains, locus YER155C, strain BEM2, stronger effect = lower value 1 | S. cerevisiae deletion strains, locus YER167W, strain BCK2, stronger effect = lower value 1 | S. cerevisiae deletion strains, locus YGL078C, strain dbp3, stronger effect = lower value 1.01 | S. cerevisiae deletion strains, locus YGL086W, strain mad1, stronger effect = lower value 1.01 | S. cerevisiae deletion strains, locus YGL248W, strain PDE1, stronger effect = lower value 1.04 | S. cerevisiae deletion strains, locus YGR135W, strain pre9, stronger effect = lower value 1.05 | S. cerevisiae deletion strains, locus YGR252W, strain gcn5, stronger effect = lower value 1.05 | S. cerevisiae deletion strains, locus YHR030C, strain SLT2, stronger effect = lower value 1 | S. cerevisiae deletion strains, locus YHR079C, strain IRE1 (second series), stronger effect = lower value 1.01 | S. cerevisiae deletion strains, locus YHR094C, strain hxt1, stronger effect = lower value 1.02 | S. cerevisiae deletion strains, locus YHR129C, strain ARP1, stronger effect = lower value 1.01 | S. cerevisiae deletion strains, locus YHR200W, strain rpn10, stronger effect = lower value 1.01 | S. cerevisiae deletion strains, locus YIL066C, strain RNR3, stronger effect = lower value 1.01 | S. cerevisiae deletion strains, locus YIL073C, strain SPO22, stronger effect = lower value 1.04 | S. cerevisiae deletion strains, locus YIL125W, strain kgd1, stronger effect = lower value 1.01 | S. cerevisiae deletion strains, locus YIR030C, strain dcg1, stronger effect = lower value 0.999 | S. cerevisiae deletion strains, locus YJL095W, strain BCK1, stronger effect = lower value 1.08 | S. cerevisiae deletion strains, locus YJL134W, strain LCB3, stronger effect = lower value 1 | S. cerevisiae deletion strains, locus YJL168C, strain set2, stronger effect = lower value 1.02 | S. cerevisiae deletion strains, locus YJL187C, strain SWE1 (second series), stronger effect = lower value 1.03 | S. cerevisiae deletion strains, locus YJR043C, strain POL32, stronger effect = lower value 0.99 | [2] 1.01 | S. cerevisiae deletion strains, locus YKL009W, strain mrt4, stronger effect = lower value 1.01 | S. cerevisiae deletion strains, locus YKL068W, stronger effect = lower value 1 | S. cerevisiae deletion strains, locus YKL085W, strain MDH1 (second series), stronger effect = lower value 1.01 | S. cerevisiae deletion strains, locus YKL085W, strain MDH1, stronger effect = lower value 1.01 | S. cerevisiae deletion strains, locus YKR001C, strain vps1, stronger effect = lower value 0.998 | S. cerevisiae deletion strains, locus YLR039C, strain RIC1, stronger effect = lower value 1.04 | S. cerevisiae deletion strains, locus YLR058C, strain SHM2, stronger effect = lower value 1.01 | S. cerevisiae deletion strains, locus YLR102C, strain apc9, stronger effect = lower value 1.01 | S. cerevisiae deletion strains, locus YLR262C, strain YPT6, stronger effect = lower value 1.07 | S. cerevisiae deletion strains, locus YLR268W, strain sec22, stronger effect = lower value 0.99 | S. cerevisiae deletion strains, locus YLR342W, strain FKS1 (second series), stronger effect = lower value 1.02 | S. cerevisiae deletion strains, locus YLR371W, strain rom2, stronger effect = lower value 0.984 | S. cerevisiae deletion strains, locus YLR418C, strain cdc73, stronger effect = lower value 1.08 | S. cerevisiae deletion strains, locus YML016C, strain PPZ1, stronger effect = lower value 1 | S. cerevisiae deletion strains, locus YML032C, strain rad52, stronger effect = lower value 1 | S. cerevisiae deletion strains, locus YML124C, strain tub3, stronger effect = lower value 1 | S. cerevisiae deletion strains, locus YMR078C, strain ctf18, stronger effect = lower value 1.01 | S. cerevisiae deletion strains, locus YMR223W, strain ubp8, stronger effect = lower value 1.01 | S. cerevisiae deletion strains, locus YMR263W, strain SAP30, stronger effect = lower value 1.02 | [3] 0.978 | S. cerevisiae deletion strains, locus YNL067W, strain RPL9B, stronger effect = lower value 1.02 | S. cerevisiae deletion strains, locus YNL153C, strain GIM3, stronger effect = lower value 1.03 | S. cerevisiae deletion strains, locus YNL233W, strain BNI4, stronger effect = lower value 1.03 | S. cerevisiae deletion strains, locus YNL250W, strain rad50, stronger effect = lower value 1.01 | S. cerevisiae deletion strains, locus YNL271C, strain bni1, stronger effect = lower value 1.01 | S. cerevisiae deletion strains, locus YNL298W, strain CLA4, stronger effect = lower value 0.995 | S. cerevisiae deletion strains, locus YNL307C, strain MCK1, stronger effect = lower value 1.03 | S. cerevisiae deletion strains, locus YNR052C, strain pop2, stronger effect = lower value 1.01 | S. cerevisiae deletion strains, locus YOL006C, strain TOP1, stronger effect = lower value 1 | S. cerevisiae deletion strains, locus YOL012C, strain htz1 1.6 | S. cerevisiae deletion strains, locus YOL147C, strain pex11, stronger effect = lower value 1.01 | S. cerevisiae deletion strains, locus YOR061W, strain CKA2, stronger effect = lower value 0.994 | S. cerevisiae deletion strains, locus YOR069W, strain VPS5, stronger effect = lower value 1.01 | S. cerevisiae deletion strains, locus YOR136W, strain idh2, stronger effect = lower value 1 | S. cerevisiae deletion strains, locus YOR144C, strain elg1, stronger effect = lower value 1 | S. cerevisiae deletion strains, locus YOR184W, strain ser1, stronger effect = lower value 0.986 | S. cerevisiae deletion strains, locus YOR316C, strain cot1, stronger effect = lower value 1 | S. cerevisiae deletion strains, locus YPR119W, strain clb2, stronger effect = lower value 1.02 | S. cerevisiae deletion strains, locus YPR141C, strain kar3, stronger effect = lower value 1.01 | S. cerevisiae deletion strains, locus YPR163C, strain tif3, stronger effect = lower value 1.02 | S. cerevisiae deletion strains, locus YPR167C, strain met16, stronger effect = lower value 1.02 | S. cerevisiae deletion strains, strain wtn01, stronger effect = lower value 0.974 | S. cerevisiae strains, strain wild type, stronger effect = lower value 1.01
